This passage reports inhibition results from PubChem BioAssay AID2315 (National Center for Advancing Translational Sciences (NCATS), 2010).

One may read the inhibition as the relative decrease from the control value, in per cent.

In all, about 290,000 compounds went through this assay and about 27,000 (9.3%) were called active. For the sample, actives were picked, then their nearest neighbours and some compounds at random. Unmarked numbers belong to inactive results. Cut-off read from the data, not from the text of the source: active = inhibition mostly above about 28% (no sharp cut-off); inactive = mostly below about 43%.

A short description of the assay: A qHTS for Small Molecule Inhibitors of Shiga Toxin. Note: 0% is about no effect. Conditions: Vero cells, Shiga toxin protein synthesis inhibition reporter; at 38.7 µM, stronger effect = higher value. For orientation: qHTS replaces the single test concentration by a dilution series.
Turning to `Cc1csc(NC(=O)NC2(C(F)(F)F)Oc3ccccc3O2)n1`, the inhibition is 24.4%. On to `COc1cccc(-c2cc3nc4c(c(N5CCC6(CC5)OCCO6)n3n2)CCCC4)c1`, for which the inhibition is 63.6% (active). For `CC(C)C[C@H](NC(=O)C1CCC(CNC(=O)[C@@H]2CCCN2C(=O)OC(C)(C)C)CC1)C(=O)O` (stereo partly drawn), the inhibition is -6.01%. As for `CNS(=O)(=O)c1ccc(NC(=O)Nc2ccc3c(c2)OCO3)cc1`, the figure is 72.9% (active); as for `COc1ccc2oc(=O)c(C(=O)N3CCCC3)cc2c1`, -3.3%; as for `COCCNC(=O)c1ccc(N2CCC3(CC2)OCCO3)c([N+](=O)[O-])c1`, 7.01%. Then `O=S(=O)(Nc1ccc2[nH]ncc2c1)c1ccccc1Cl`, with -6.01%; and `O=C(Nc1ccc(N2CCOCC2)cc1)c1ccc(-c2ccccc2[N+](=O)[O-])o1`, with 46.4% (active). `COC(=O)c1ccccc1SC1CC(=O)N(c2cccc(C)c2)C1=O` (stereo not drawn): the inhibition was 25.9%. Then `O=C(CN1CCCCCC1)Nc1ccc(S(=O)(=O)N2CCCCC2)cc1`, with -3.01%. Then `O=C(NCC1CCCO1)c1ccccc1-c1nc(-c2ccccc2Cl)no1` (stereo not drawn), with 43.2% (active). Then `CC(C)(C)OC(=O)N/N=C/c1cn(-c2ccccc2)nc1-c1cccnc1`, with -2.23%; and `CC(NC(=O)c1cc2cc(Cl)ccc2oc1=N)c1ccccc1` (stereo not drawn), with 23.9%; and `Cc1ccc(C(=O)N(CC(=O)NC2CCCC2)c2ccc(F)cc2)s1`, with -7.38%. For the compound `O=C(CCN1CCN(C/C=C/c2ccccc2)CC1)Nc1ccccc1Cl`, the inhibition was 2.18%. Consider `CCC(C)[C@H](NC(=O)N1CCn2c1nc1ccccc12)C(=O)NCc1ccc(OC)cc1` (stereo partly drawn), for which the inhibition is 13.9%. Then `COc1ccc(Cc2nnnn2CC(=O)O)cc1`, with 18.4%; and `CC1(C)NC(=O)N(CC(=O)Nc2cc(C(F)(F)F)cc(C(F)(F)F)c2)C1=O`, with 10.9%; and `Cc1cccc(NC(=O)c2ccc([N+](=O)[O-])o2)c1`, with 55.5% (active). As for `COC(=O)c1sccc1NC(=O)c1csc2c1CCCC2`, the figure is 92.6%; as for `CNC(=O)CN1C(=O)NC(c2ccccc2)(c2ccccc2)C1=O`, -7.36%; as for `COc1ccc(NC(=O)NCCN2CCN(c3ccc(C)cc3)CC2)c(Cl)c1`, -4.91%. Then `Cc1nc(-c2ccc(NC(=O)c3cccs3)cc2)cs1`, with 45.3% (active); and `CC1CCCCC1NC(=O)/C(C#N)=C/C=C/c1ccccc1[N+](=O)[O-]` (stereo not drawn), with 52.2% (active).

Turning to `CC(C)NS(=O)(=O)c1ccc(OCC(=O)NC2CCCCCC2)cc1`, the inhibition was -16.9%. Then `Cc1ccc(NC(=O)C(=O)NCc2ccco2)c(C)c1`, with 109% (active); and `CCOC(=O)C(C)n1cnc2c(nnn2-c2ccc(F)cc2)c1=O` (stereo not drawn), with 18.3%.

For `CC(C)C[C@H]1CN=C(Nc2ccccc2)N1CC1CCCCC1`, the inhibition is 0.785%. As for `CCn1nccc1C(=O)Nc1ccc(Cl)c(Cl)c1`, the figure is 81% (active); as for `CN(Cc1ccccc1)S(=O)(=O)c1nnc(NC(=O)c2ccccc2F)s1`, -6.12%; as for `CCc1nnc(NC(=O)c2sc3nc(C)cc(COC)c3c2N)s1`, 53.1%.

`COC(=O)c1ccc(NC(=O)Nc2ccc(C)cc2)cc1`: the inhibition is 46% (active). As for `CC(C)(C)OC(=O)NNc1c2ccccc2nc2ccccc12`, the figure is 77%; as for `O=[N+]([O-])c1ccc(N2CCN(c3ccc(F)cc3)CC2)cn1`, 20.3%; as for `COc1ccc(CCNCc2c(-c3ccccc3)n(C)c3ccccc23)cc1`, 11.5%. As for `C/C(=N/OC(=O)c1ccc(Br)cc1)c1ccc(C)cc1`, the inhibition was 6.54%.

In the case of `C/C(=N\Nc1ccc(S(N)(=O)=O)cc1[N+](=O)[O-])c1cccs1`, the inhibition was 2.64%. Then `CCC(C(=O)NCCC(C)C)N(Cc1ccccc1Cl)C(=O)c1snc(C(N)=O)c1N` (stereo not drawn), with -5.11%; and `Cc1cccc(C)c1NC(=O)COC(=O)c1ccccc1O`, with -4.8%; and `S=C(Nc1ccc(Br)cc1)NC1CCN(Cc2ccccc2)CC1`, with -5.49%. As for `O=C(Nc1nnc(-c2ccccc2F)s1)c1ccccc1F`, the figure is 58% (active).

Take `O=C(NCCCc1ccccc1)C(=O)c1c[nH]c2ccccc12`: the inhibition was 34.9%. In the case of `COc1ccc(/C=N/NC(=O)C2CC2)c(OC)c1OC`, the inhibition is -1.72%. Then `c1ccc(-n2ncc3c(N4CCCC4)ncnc32)cc1`, with 27.5%. Consider `Cc1nc2ccc(C(=O)O)cc2[nH]1`, for which the inhibition is -11.9%.

For `CC1=C(C(=O)OCC2CCCCC2)C(c2ccc(F)cc2)NC(=O)N1` (stereo not drawn), the inhibition is -7.87%. For the compound `O=c1oc2ccccc2c(NC2CCCCC2)c1NS(=O)(=O)c1ccc(Cl)cc1`, the inhibition was -3.24%. As for `O=C(NCCNc1ccccc1[N+](=O)[O-])c1ccccc1F`, the figure is 61.5% (active).

`Cc1ccc(C(=O)NCCNC(=O)c2ccccc2)cc1`: the inhibition is -8.28%. Regarding `COc1cccc(NC(=O)COc2cc(C)cc3oc(=O)cc(C)c23)c1`, the inhibition is -4.63%. Then `Cc1nc(N2CCCCC2)sc1C=O`, with 17.8%.

Take `COc1ccc(OCC(=O)Nc2nnc(-c3ccco3)s2)cc1`: the inhibition is 2.24%.

On to `CS(=O)(=O)N1CCc2cc(C(=O)Nc3ccccc3Br)ccc21`, for which the inhibition was 50.7% (active). As for `CCCc1nc(SCC(=O)N2CCCC2)c2c(=O)n(C)c(=O)n(C)c2n1`, the figure is -3.54%; as for `Oc1ccc(CNc2ccccc2O)cc1`, 120% (active); as for `COc1ccc(C)cc1NC(=O)CSc1nc(SC)ns1`, -10.7%.

Regarding `CSc1ccc(/C=N\NC(=O)CC(=O)NC(C)C)cc1`, the inhibition was 14.5%. As for `C/C(CC(=O)N1CCN(C=O)CC1)=N\NC(=O)c1ccc(Br)cc1`, the figure is 36.4%. As for `CCn1c(SCC(=O)NC2CC2)nnc1-c1ccccn1`, the figure is -11.7%; as for `COc1ccc(CCNC(=O)C(=O)NCc2ccccc2C)cc1OC`, -10.9%. With `Cc1ccc2occ(/C=N/NC(=O)c3ccccc3C)c(=O)c2c1`, the inhibition was 9.81%.

Take `COc1ccc(Cl)cc1NS(=O)(=O)c1cccc(C(=O)NCC2CCCO2)c1` (stereo not drawn): the inhibition is -3.5%. As for `O=C(COC(=O)CNC(=O)c1ccco1)Nc1ccc(F)cc1`, the figure is -5.84%; as for `COc1cccc(NC(=O)NCc2ccc(F)cc2)c1`, 43.7% (active); as for `O=C(O)C1CC=CCC1C(=O)Nc1ccccc1C(=O)N1CCN(c2ccccc2)CC1` (stereo not drawn), -42.2%.

Regarding `CCC1S/C(=N/N=C/c2ccco2)NC1=O` (stereo not drawn), the inhibition is 22%. In the case of `CC(=O)c1cc(-c2ccccc2)n(CC(=O)NC2CCCCC2)c1C`, the inhibition is 26.5%. Then `O=C(C1=C(O)C(=O)N(c2ncccn2)C1c1cccs1)c1ccco1` (stereo not drawn), with -18.4%. Then `Cc1cccc(C)c1NC(=O)N1CC(C)OC(C)C1` (stereo not drawn), with -12.3%. As for `COc1ccc(Cl)cc1CSc1ncn[nH]1`, the figure is 4.03%. `O=C(NNS(=O)(=O)c1ccc(F)cc1)c1ccc([N+](=O)[O-])cc1Cl`: the inhibition was 30.1%. Then `COc1ccc(C(=O)Nc2ccnn2C2CCN(Cc3ccncc3)CC2)cc1`, with -4.63%; and `CC(C)CCN(C(=O)c1csnn1)C(C(=O)NC1CCCC1)c1ccccc1` (stereo not drawn), with -3.8%. As for `CC[C@H](C)[C@H](NC(=O)[C@@H](N)CCC(=O)O)C(=O)N[C@@H](CC(C)C)C(=O)N[C@@H](CC(=O)O)C(=O)N[C@H](C(=O)N1CCC[C@H]1C(=O)N[C@@H](CO)C(=O)N[C@H](C(=O)O)[C@@H](C)O)C(C)C`, the figure is -4.46%; as for `Cc1cccc(NC(=S)Nc2ccc(Cl)c(Cl)c2)c1`, 17%. As for `Cc1ccc2c(c1)N(CC(=O)N1CCOCC1)C(=O)CO2`, the figure is -3.54%.

Consider `CCCc1cc(=O)oc2c(C)c(OCC(=O)NCc3ccccn3)ccc12`, for which the inhibition is -5.37%. Take `Cc1cnc(C(=O)Oc2cccc(Cl)c2Cl)cn1`: the inhibition is -6.08%. Then `O=[N+]([O-])c1cccc(S(=O)(=O)NCc2ccccn2)c1`, with -7.29%; and `CC(=O)Nc1cccc([N+](=O)[O-])c1`, with 17.7%. As for `Cc1ccc(CSc2nsc(C)c2C#N)cc1`, the figure is 31.1% (active); as for `COc1ccccc1OCc1ccc(C(=O)N2CCN(C)CC2)o1`, 10.1%; as for `N#C/C=C/N1CCN(Cc2ccc3c(c2)OCO3)CC1`, -6.62%. For `O=C(c1ccc(Cl)c(S(=O)(=O)N2CCCCC2)c1)N1CCCCCC1`, the inhibition is -21.7%. Then `Nc1nc(SCC(=O)Nc2ccc(Cl)cc2C(F)(F)F)n[nH]1`, with -27.1%; and `O=S(=O)(c1ccc(F)cc1)N1CCN=C1SCc1cccc(F)c1`, with -6%. For `CCOc1ccc(C(=O)CCN2CCOCC2)cc1`, the inhibition is -2.09%. As for `Cc1ccccc1C(CC(=O)c1cccs1)C(C#N)C#N` (stereo not drawn), the figure is 60.4% (active); as for `CCOc1ccc(N(C)Cc2cc(=O)oc3ccc(OC)cc23)cc1`, -26.5%. On to `O=C(Nc1ccc(C(=O)N2CCCCC2)cc1)c1cccc([N+](=O)[O-])c1`, for which the inhibition was 27.3%. For `Cn1c2ccccc2c(=O)c2c(=O)n(Cc3ccco3)c(COc3ccccc3)nc21`, the inhibition is 8.54%. Then `CN(CCc1ccccn1)C(=O)c1ccc(OC2CCN(Cc3ccccn3)CC2)cc1`, with 16%; and `Cc1ccc(NC(=O)c2cc(-c3ccccc3O)n[nH]2)cc1C`, with 40.6%.
